Screening data (PubChem BioAssay)
Shown are actives, neighbours in structure and some others; about 11% of the full set was active somewhere.
OTUD3 block = inhibitors of human OTUD3 deubiquitinase | purified OTUD3, Ub-rhodamine fluorescence, 2 h | inhibition, % at 25 µM | 47,000 compounds, 0.7% hits | AID 1645858, 2021
USP17 block = inhibitors of human USP17 deubiquitinase | Ubiquitin carboxyl-terminal hydrolase 17-like protein 5 (Homo sapiens), A8MUK1 | purified USP17, Ub-rhodamine cleavage fluorescence, 3 h | inhibition, % at 50 µM | 47,000 compounds, 6.5% hits | AID 1645855, 2021
USP30 block = inhibitors of human USP30 deubiquitinase | Ubiquitin carboxyl-terminal hydrolase 30 (Homo sapiens), Q70CQ3 | purified USP30, Ub-rhodamine cleavage fluorescence | inhibition, % at 25 µM | 47,000 compounds, 5.3% hits
Target sequence (Q70CQ3 whole entry, looked up): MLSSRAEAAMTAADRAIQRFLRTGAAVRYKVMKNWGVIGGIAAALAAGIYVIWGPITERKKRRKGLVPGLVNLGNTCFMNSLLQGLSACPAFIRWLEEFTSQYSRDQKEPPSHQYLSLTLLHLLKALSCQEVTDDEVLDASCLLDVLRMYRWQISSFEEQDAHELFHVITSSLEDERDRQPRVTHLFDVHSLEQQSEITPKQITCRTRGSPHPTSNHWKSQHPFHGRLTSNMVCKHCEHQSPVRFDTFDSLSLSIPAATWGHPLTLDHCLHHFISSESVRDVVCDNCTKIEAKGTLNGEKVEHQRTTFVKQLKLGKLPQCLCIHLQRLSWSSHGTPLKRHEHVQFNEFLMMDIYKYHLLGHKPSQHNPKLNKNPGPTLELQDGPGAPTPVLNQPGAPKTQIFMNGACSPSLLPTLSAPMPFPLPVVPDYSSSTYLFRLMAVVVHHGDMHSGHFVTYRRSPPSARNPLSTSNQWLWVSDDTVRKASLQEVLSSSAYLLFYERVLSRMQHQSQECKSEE
USP28 inh = inhibitors of human USP28 deubiquitinase | AID 1645857, 2021 | inhibition, % at 25 µM | Ubiquitin carboxyl-terminal hydrolase 28 (Homo sapiens), Q96RU2 | purified USP28, Ub-rhodamine cleavage fluorescence, 30 min | 47,000 compounds, 3% hits
* marks the source's active call; other numbers are inactive results; i = inactive; · = no result shown. Rule as the data show it: active = inhibition above about 30%; inactive = the rest.

SMILES | OTUD3 block | USP17 block | USP30 block | USP28 inh
O=S(=O)(c1cc(F)cc(F)c1)N1CCCn2c(nc3ccccc32)C1 | 9 | 32* | 38* | 0
Cc1cccc(-c2nc(NC(=O)COc3ccc(F)cc3)no2)c1 | 20 | 71* | 68* | 61*
CCOc1ccc(Cc2nc(-c3ccc4nnc(C)n4c3)no2)cc1 | -1 | 0 | 3 | -1
Cc1snc(SCc2nc(COc3ccc(Cl)cc3Cl)n[nH]2)c1C#N | 26 | 15 | 40* | 40*
Cc1ccc(NC(=O)COC(=O)CCc2nc(=O)c3ccccc3n2C)c(Br)c1 | 11 | 2 | 17 | 9
CCOC(=O)Cc1cc(=O)n2[nH]c(-c3ccc(C)cc3)cc2n1 | 5 | 31* | -138 | 17
CC(C)(C)C(=O)[C@@H]1[C@@H](C(=O)c2ccc3c(c2)OCO3)[C@@]2(C(=O)Nc3ccccc32)[C@H]2c3ccccc3C=CN12 | 1 | 82* | -67 | 31*
O=C(CCc1ccccc1)N1CCC[C@@H](Cn2nnc(-c3cccnc3)n2)C1 | 0 | -5 | 7 | 1
O=C1Nc2ccccc2C(=O)C1C(c1ccc(Cl)cc1)C1C(=O)Nc2ccccc2C1=O (configuration not stated) | 28 | 88* | 41* | 40*
Cc1ccc(NC(=O)CCc2nc(CSc3nnc(-c4ccccc4)o3)no2)cc1C | 15 | 8 | 31* | 14
O=c1oc2ccccc2c(NCc2ccc3c(c2)OCO3)c1CN1CCCC1 | 5 | 31* | 12 | 17
Cc1nc2ccccn2c1CN1C[C@@H](c2ccccn2)[C@@]2(CCCCC(=O)N2)C1 | 17 | 8 | 18 | 13
O=C(COc1ccc(C2CCCCC2)cc1)Nc1ccc2oc(-c3cccnc3)nc2c1 | -11 | 0 | 26 | -9
CSc1cccc(NC(=O)c2cc(-c3cccnc3)n[nH]2)c1 | 0 | 79* | 65* | 53*
COc1cc(OC)cc(-n2c(=O)c3sccc3n(CC(=O)Nc3ccc(C)cc3)c2=O)c1 | 5 | 62* | 20 | 8
O=S(=O)(NCc1nc2cccnc2n1C1CC1)c1ccc(F)cc1 | -3 | -1 | -25 | -4
COc1cc(NC(=O)COC(=O)C2(c3ccccc3F)CCCC2)cc(OC)c1 | 23 | 14 | 41* | 19
O=c1c(NCCCN2CCCC2)nc2ccncc2n1Cc1ccccc1 | -18 | 58* | 0 | -6
O=C(COC(=O)c1ccc2c(=O)n3c(nc2c1)CCC3)Nc1ccc2c(c1)OCCO2 | -6 | 5 | 7 | 9
Cc1nc(-c2ccccc2)sc1C(=O)Nc1ccc2cc[nH]c2c1 | -5 | 14 | -9 | -9
COc1ccc(-c2cc3nc([C@H](C)NC(=O)Cc4cccc(F)c4)nn3cn2)cc1 | 17 | 37* | 60* | 12
O=C(c1ccc(N2CCCC2)nn1)N1CCN(CCc2ccccc2)CC1 | -10 | -50 | -46 | -31
Cc1cc(NC(=O)CN2CCCN(S(=O)(=O)c3ccc(F)cc3)CC2)ccc1Br | 1 | 35* | 38* | 18
Cc1ccc(C)c(NC(=O)COC(=O)C(Cc2c[nH]c3ccccc23)NC(=O)c2ccccc2Cl)c1 (configuration not stated) | 15 | 20 | 13 | 15
Cc1ccc(Nc2cc(N3CCN(C(=O)C(C)C)CC3)nc(C)n2)cc1 | 15 | 4 | 18 | 16
SMILES | OTUD3 block | USP17 block | USP30 block | USP28 inh
c1ccc(-n2cc(-c3noc(-c4cccnc4)n3)nn2)cc1 | 8 | 20 | 28 | 7
O=C(COc1ccc(C(=O)c2ccc(F)cc2)cc1)Nc1c(F)cccc1F | -10 | -1 | -3 | -9
O=C(c1ccccc1)c1c(-c2ccccc2)oc2ccc(NS(=O)(=O)c3ccc(Cl)cc3)cc12 | 10 | 10 | 26 | 25
CCc1ccc(NC(=O)C2CCN(c3nc4nc[nH]c(=O)c4s3)CC2)cc1 | 16 | 14 | 34* | -3
CCC(C)(N)c1nnnn1-c1c(C)cccc1C (configuration not stated) | -1 | · | -8 | -5
CN1CCN(c2ncnc3c2c(C(=O)N2CCOCC2)c2ccccn23)CC1 | -168 | -117 | i | -178
Cc1ccc2cc(NC(=O)CC(CC(=O)O)c3ccccc3)ccc2n1 (configuration not stated) | -27 | 53* | · | ·
Cc1ccccc1NC(=O)CCN1C(=O)c2cccnc2Sc2ccccc21 | 16 | 12 | 38* | 9
